COUP-TFII inh – NR2F2 (human) inhibition, primary screen; hit rate 0.7% among 370,000; HEK293T NGFI-A luciferase reporter, luminescence; inhibition, % at 8.6 µM;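 active = inhibition above a per-plate cutoff, mean inhibition of test wells between control levels plus 3 SD, cut at about 38% in these data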;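 note: cells cotransfected with COUP-TFII expression vector driving the NGFI-A reporter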
SRC3 inh – inhibits human SRC3 coactivator; HEK293 GAL4-SRC3 luciferase reporter, luminescence; inhibition, % at 3.6 µM; hit rate 0.17% among 360,000; AID 588352;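 active = inhibition above a per-campaign cutoff, the mean of all compounds plus 3 SD, cut at about 60% in these data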;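 note: higher means less SRC3-driven luciferase light from the GAL4 reporter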
NCOA1 inh – inhibits human SRC1 coactivator | Q15788 | HEK293 GAL4-SRC1 luciferase reporter, luminescence | inhibition, % at 3.6 µM | hit rate 0.12% among 360,000;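 active = inhibition above the campaign mean plus 3 SD, with each screening campaign given its own cutoff, cut at about 60% in these data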
NR5A2 inv ag – suppresses constitutive activity of human LRH-1 | HEK293T StAR-luciferase reporter, LRH-1 transfected, 24 h | inhibition, % at 3.6 µM | hit rate 0.13% among 360,000;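 active = inhibition above the mean inhibition of all tested compounds plus 3 SD, cut at about 73% in these data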
Target sequence (O00482 whole entry, looked up): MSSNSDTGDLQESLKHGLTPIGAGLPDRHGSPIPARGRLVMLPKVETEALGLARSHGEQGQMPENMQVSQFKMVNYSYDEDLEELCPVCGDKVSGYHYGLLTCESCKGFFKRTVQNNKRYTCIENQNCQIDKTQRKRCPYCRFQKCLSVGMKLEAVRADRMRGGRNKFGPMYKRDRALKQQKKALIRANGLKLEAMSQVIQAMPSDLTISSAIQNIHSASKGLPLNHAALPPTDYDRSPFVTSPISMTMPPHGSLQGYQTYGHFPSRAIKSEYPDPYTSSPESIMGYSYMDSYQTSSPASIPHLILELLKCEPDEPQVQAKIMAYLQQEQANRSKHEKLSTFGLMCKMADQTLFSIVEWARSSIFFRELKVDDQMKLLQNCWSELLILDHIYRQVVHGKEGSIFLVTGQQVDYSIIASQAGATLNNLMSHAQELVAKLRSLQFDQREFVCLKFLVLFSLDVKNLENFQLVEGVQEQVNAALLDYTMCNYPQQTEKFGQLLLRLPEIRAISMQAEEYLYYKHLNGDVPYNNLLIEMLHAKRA
SRC2 inh – inhibits human steroid receptor coactivator 2; HEK293 GAL4-SRC2 luciferase reporter, luminescence; inhibition, % at 9 µM; hit rate 0.17% among 370,000;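 active = inhibition above the mean inhibition of all tested compounds plus 3 SD, set per campaign, cut at about 52% in these data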
Gli-Sufu block – blocks Gli-Sufu signaling in a luciferase reporter | Sufu-KO-LIGHT fibroblasts, Gli luciferase reporter luminescence | inhibition, % at 5 µM | hit rate 0.74% among 340,000 | AID 588413;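 active = inhibition above about 55%, limit read from the data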
VP16 Luc counter – counter-screen for COUP-TFII antagonists: inhibitors of VP16 | shares compounds with COUP-TFII inh | HEK293 Gal4-VP16 luciferase reporter, luminescence | inhibition, % at 8.5 µM | hit rate 25% among 2,500 | AID 687007; in the data active = inhibition above about 13%
COUP-TFII conf – COUP-TFII (NR2F2) inhibition, confirmation assay. shares compounds with COUP-TFII inh. HEK293 NGFI-A luciferase reporter, luminescence. inhibition, % at 8.5 µM. hit rate 45% among 2,500;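 active = mean inhibition over three repeats above a set limit taken from the earlier primary screen, cut at about 38% in these data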
Hits are given with their value. Hits are enriched below; roughly 1.2% of the tested compounds scored in any of these assays.

What do the screens show for `CCOC(=O)COc1ccc(S(=O)(=O)NCc2ccco2)cc1`?
COUP-TFII inh: inactive; SRC3 inh: inactive; NCOA1 inh: inactive; NR5A2 inv ag: inactive; SRC2 inh: inactive; Gli-Sufu block: inactive

How did CCCCCCn1c2c(c(=N)c3c1CCC3)CCC2 do in these assays?
COUP-TFII inh: 78; SRC3 inh: 75; NCOA1 inh: 67; NR5A2 inv ag: 92; SRC2 inh: inactive; Gli-Sufu block: 89; VP16 Luc counter: inactive; COUP-TFII conf: 70

Results for COC(=O)[C@@]12CCCCC3=C1N(CCC3)C(=O)[C@H]2CC(=O)NCc1ccc(OC)c(OC)c1 ?
COUP-TFII inh: inactive; SRC2 inh: inactive

How did O=C(Nc1nc2cc3c(cc2s1)OCCO3)c1ccco1 do in these assays?
COUP-TFII inh: 68.7; SRC3 inh: inactive; NCOA1 inh: inactive; NR5A2 inv ag: inactive; SRC2 inh: 58.8; Gli-Sufu block: inactive; VP16 Luc counter: inactive; COUP-TFII conf: inactive

Results for O=S1(=O)CC2c3ccccc3CCN2CN1Cc1ccc(F)cc1 (stereo not drawn) ?
COUP-TFII inh: inactive; SRC2 inh: inactive

Results for Cc1cc(C)n2nc(SCc3cccc(S(=O)(=O)N(C)C)c3)nc2n1 ?
COUP-TFII inh: inactive; SRC3 inh: inactive; NCOA1 inh: inactive; NR5A2 inv ag: inactive; SRC2 inh: inactive; Gli-Sufu block: inactive

How did Nc1ncnc2c(C3OC(CO)C(O)C3O)scc12 (stereo not drawn) do in these assays?
COUP-TFII inh: 67; SRC3 inh: 84; NCOA1 inh: 66; NR5A2 inv ag: 96; SRC2 inh: inactive; Gli-Sufu block: inactive; VP16 Luc counter: 22; COUP-TFII conf: inactive

How did CCOC(=O)N1CCC(Nc2ncnc3c2cnn3-c2ccc(C)cc2C)CC1 do in these assays?
COUP-TFII inh: 59; SRC3 inh: inactive; NCOA1 inh: inactive; NR5A2 inv ag: inactive; SRC2 inh: inactive; Gli-Sufu block: inactive; VP16 Luc counter: inactive; COUP-TFII conf: 43

How did CCN(CC)S(=O)(=O)c1ccc(NC(=O)Nc2cccc(C(F)(F)F)c2)cc1 do in these assays?
COUP-TFII inh: 75; SRC3 inh: inactive; NCOA1 inh: inactive; NR5A2 inv ag: inactive; SRC2 inh: inactive; Gli-Sufu block: inactive; VP16 Luc counter: inactive; COUP-TFII conf: inactive

How did Clc1ccc(SCc2cc(-c3ccccc3)on2)cc1 do in these assays?
COUP-TFII inh: inactive; SRC3 inh: inactive; NCOA1 inh: inactive; NR5A2 inv ag: inactive; SRC2 inh: inactive; Gli-Sufu block: inactive

How did Cc1cc(C)cc(C(=O)NC(=S)Nc2ccc(-c3cc4ccccc4oc3=O)cc2)c1 do in these assays?
COUP-TFII inh: 39.5; SRC3 inh: inactive; NCOA1 inh: inactive; NR5A2 inv ag: inactive; SRC2 inh: inactive; Gli-Sufu block: inactive; VP16 Luc counter: 17.8; COUP-TFII conf: inactive

How did COc1ccc(C(=O)OCCN2CCN(C3CN(Cc4cn(Cc5cccc(C)c5)nn4)S(=O)(=O)C3)CC2)cc1OC (stereo not drawn) do in these assays?
COUP-TFII inh: 47; SRC2 inh: inactive; VP16 Luc counter: inactive; COUP-TFII conf: inactive

Results for CCN1CCN(S(=O)(=O)c2cc(OCC(=O)NC3CCCCC3)c(C)cc2Cl)CC1 ?
COUP-TFII inh: 46; SRC3 inh: inactive; NCOA1 inh: inactive; NR5A2 inv ag: inactive; SRC2 inh: inactive; Gli-Sufu block: inactive; VP16 Luc counter: inactive; COUP-TFII conf: inactive

Results for COc1ccc(CCN2C(=O)CSC2=Nc2ccc(C(C)C)cc2)cc1OC ?
COUP-TFII inh: 64; SRC3 inh: inactive; NCOA1 inh: inactive; NR5A2 inv ag: inactive; SRC2 inh: inactive; Gli-Sufu block: inactive; VP16 Luc counter: 14; COUP-TFII conf: 62

Results for CCc1cc(C(=O)NC2CCCc3c2cnn3-c2ccc(F)cc2F)no1 (stereo not drawn) ?
COUP-TFII inh: 52.8; SRC3 inh: inactive; NCOA1 inh: inactive; NR5A2 inv ag: inactive; SRC2 inh: inactive; VP16 Luc counter: inactive; COUP-TFII conf: inactive

What do the screens show for `CC1=CC(=O)C(C(C)C)=C/C1=N/OS(=O)(=O)c1ccccc1`?
COUP-TFII inh: 58.1; SRC3 inh: inactive; NCOA1 inh: inactive; NR5A2 inv ag: inactive; SRC2 inh: inactive; Gli-Sufu block: inactive; VP16 Luc counter: inactive; COUP-TFII conf: inactive

What do the screens show for `CCn1cc(C(=O)NCc2cccc(F)c2)c(=O)c2cc(F)c(N3CCN(C(=O)c4ccco4)CC3)cc21`?
COUP-TFII inh: 38.3; SRC3 inh: inactive; NCOA1 inh: inactive; NR5A2 inv ag: inactive; SRC2 inh: inactive; Gli-Sufu block: inactive; VP16 Luc counter: inactive; COUP-TFII conf: inactive

How did Cc1cc(N2CCOCC2)nc(-c2ccccc2O)n1 do in these assays?
COUP-TFII inh: inactive; SRC3 inh: inactive; NCOA1 inh: inactive; NR5A2 inv ag: inactive; SRC2 inh: inactive; Gli-Sufu block: inactive

What do the screens show for `CC(=O)c1cccc(N=c2scc(-c3ccc(S(=O)(=O)N4CCOCC4)cc3)n2CCO)c1`?
COUP-TFII inh: 60; SRC3 inh: inactive; NCOA1 inh: inactive; NR5A2 inv ag: inactive; SRC2 inh: inactive; Gli-Sufu block: inactive; VP16 Luc counter: inactive; COUP-TFII conf: 65

What do the screens show for `COc1ccc(C2CC(=O)C(c3ccc(C(N)=O)cc3)=CN2Cc2ccccc2)cc1` (stereo not drawn)?
COUP-TFII inh: inactive; SRC2 inh: inactive

Results for COc1ccccc1NS(=O)(=O)c1cc(C(=O)NC2CCN(Cc3ccccc3)CC2)ccc1C ?
COUP-TFII inh: 68; SRC2 inh: inactive; Gli-Sufu block: inactive; VP16 Luc counter: inactive; COUP-TFII conf: 45

Results for COC(=O)Cc1nnn2c1[C@H](C)[C@H](c1ccccc1Br)OC[C@H](C)C2 ?
COUP-TFII inh: inactive; SRC2 inh: inactive

Results for COc1ccc(-c2nn(-c3ccccc3)cc2/C=C/C(=O)O)cc1[N+](=O)[O-] ?
COUP-TFII inh: inactive; SRC3 inh: inactive; NCOA1 inh: inactive; NR5A2 inv ag: inactive; SRC2 inh: inactive; Gli-Sufu block: inactive

How did C#Cc1ccc(NC(=O)C2(C)CCN2C(=O)Cc2ccc(C(C)C)cc2)cc1 (stereo not drawn) do in these assays?
COUP-TFII inh: 57; SRC3 inh: inactive; NCOA1 inh: inactive; NR5A2 inv ag: inactive; SRC2 inh: inactive; VP16 Luc counter: inactive; COUP-TFII conf: 47

How did Cn1c(=O)c2c(nc(NCCO)n2CCc2ccccc2)n(C)c1=O do in these assays?
COUP-TFII inh: inactive; SRC3 inh: inactive; NCOA1 inh: inactive; NR5A2 inv ag: inactive; SRC2 inh: inactive; Gli-Sufu block: inactive
